According to PubChem BioAssay AID1159580 (chemical genetic matrix, 2015):
“And” between values parts separate entries of the source, which are not always exact repeats. Equal entries are not always repeated. In all, about 5,500 compounds went through this assay and about 2,000 (36%) were called active. About 18% were inconclusive and are not listed. No stated cut-off is given here; in the data, active means normalized growth mostly below about 0.91 (no sharp cut-off); inconclusive means no clear call, values can overlap the other calls; inactive means mostly above about 0.92. The list shows a part of the results.

Assay: chemical genetic growth profiling, strain panel (AID 1159580);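 further: tested at 20 µM; growth read once vehicle control cultures reached saturation at 30 °C; 1 = growth at the plate median or of vehicle wells; lower values mean less growth of the strain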
Conditions: S. cerevisiae deletion strains, growth OD

Measured: normalized growth

CC1(C)CC2C1CCC1(C)OC2(C)CCC1O (stereo not given)
inactive: locus YAL021C, strain ccr4, active compounds read low 1.02 | locus YAL026C, strain drs2, active compounds read low 1.05 | locus YAL030W, strain snc1, active compounds read low 1.03 | locus YBL061C, strain skt5, active compounds read low 1.03 | locus YBR009C, strain hhf1, active compounds read low 1.03 | locus YBR021W, strain FUR4, active compounds read low 1.03 | locus YBR023C, strain chs3, active compounds read low 1.03 | locus YBR171W, strain sec66, active compounds read low 1.03 | locus YBR229C, strain ROT2, active compounds read low 1.02 | locus YBR231C, strain swc5, active compounds read low 1.02 | locus YBR279W, strain paf1, active compounds read low 1.02 | locus YCL011C, strain gbp2, active compounds read low 1.02 | locus YCL016C, strain dcc1, active compounds read low 1.01 | locus YCL029C, strain bik1, active compounds read low 1.01 | locus YCL061C, strain MRC1, active compounds read low 1.03 | locus YCL069W, strain vba3, active compounds read low 1.03 | locus YCR088W, strain abp1, active compounds read low 1.02 | locus YDL005C, strain med2, active compounds read low 1.03 | locus YDL035C, strain GPR1, active compounds read low 0.989 | locus YDL040C, strain nat1, active compounds read low 1.01 | locus YDL074C, strain BRE1, active compounds read low 1.02 | locus YDL101C, strain DUN1, active compounds read low 1.03 | locus YDL185W, strain tfp1, active compounds read low 1.01 | locus YDL192W, strain arf1, active compounds read low 1 | locus YDR001C, strain nth1, active compounds read low 1.02 | locus YDR069C, strain doa4, active compounds read low 1.02 | locus YDR101C, strain arx1, active compounds read low 0.993 | locus YDR137W, strain rgp1, active compounds read low 1.03 | locus YDR159W, strain sac3, active compounds read low 1.03 | locus YDR162C, strain NBP2, active compounds read low 1.02 | locus YDR195W, strain ref2 1.02 | locus YDR297W, strain sur2, active compounds read low 1.04 | locus YDR318W, strain mcm21, active compounds read low 0.994 | locus YDR334W, strain swr1, active compounds read low 1.03 | locus YDR335W, strain msn5, active compounds read low 1.02 | locus YDR388W, active compounds read low 1.01 | locus YDR392W, strain spt3, active compounds read low 0.958 | locus YDR502C, strain sam2, active compounds read low 1.03 | locus YEL003W, strain gim4, active compounds read low 1.02 | locus YEL037C, strain rad23, active compounds read low 1.02 | locus YEL061C, strain CIN8 (second series), active compounds read low 1.02 | locus YER015W, strain faa2, active compounds read low 1.04 | locus YER016W, strain bim1, active compounds read low 1.02 | locus YER110C, active compounds read low 1.01 | locus YER111C, strain swi4, active compounds read low 1.02 | locus YER155C, strain BEM2 (second series), active compounds read low 1.04 | locus YER155C, strain BEM2, active compounds read low 0.996 | locus YER167W, strain BCK2, active compounds read low 1 | locus YFR010W, strain ubp6, active compounds read low 1.04 | locus YGL078C, strain dbp3, active compounds read low 1.03 | locus YGL086W, strain mad1, active compounds read low 1.02 | locus YGL167C, strain pmr1, active compounds read low 1.03 | locus YGL173C, strain kem1, active compounds read low 1.04 | locus YGL227W, strain vid30, active compounds read low 1.01 | locus YGL240W, strain doc1, active compounds read low 1.03 | locus YGL248W, strain PDE1, active compounds read low 1.07 | locus YGL253W, strain hxk2, active compounds read low 1.04 | locus YGR135W, strain pre9, active compounds read low 1.08 | locus YGR229C, strain SMI1, active compounds read low 0.978 | locus YGR252W, strain gcn5, active compounds read low 1.11 | locus YHR013C, strain ard1, active compounds read low 1.06 | locus YHR027C, strain rpn1, active compounds read low 1.05 | locus YHR030C, strain SLT2, active compounds read low 0.992 and 1.02 | locus YHR079C, strain IRE1 (second series), active compounds read low 1.01 | locus YHR079C, strain IRE1, active compounds read low 1.02 | locus YHR094C, strain hxt1, active compounds read low 1.02 | locus YHR129C, strain ARP1, active compounds read low 1.01 | locus YHR142W, strain chs7, active compounds read low 1.02 | locus YHR200W, strain rpn10, active compounds read low 1.03 | locus YIL066C, strain RNR3, active compounds read low 1.01 | locus YIL073C, strain SPO22, active compounds read low 1.02 | locus YIL125W, strain kgd1, active compounds read low 0.999 | locus YIR030C, strain dcg1, active compounds read low 1 | locus YJL092W, strain hpr5, active compounds read low 1.03 | locus YJL095W, strain BCK1 (second series), active compounds read low 1.03 | locus YJL095W, strain BCK1, active compounds read low 1.09 and 1.03 | locus YJL115W, strain asf1, active compounds read low 1.03 | locus YJL129C, strain trk1, active compounds read low 1.05 | locus YJL134W, strain LCB3, active compounds read low 1 | locus YJL154C, strain vps35, active compounds read low 1.03 | locus YJL164C, strain tpk1, active compounds read low 1.01 | locus YJL166W, strain qcr8, active compounds read low 1.03 | locus YJL168C, strain set2, active compounds read low 1.01 | locus YJL187C, strain SWE1 (second series), active compounds read low 1.05 | locus YJR043C, strain POL32, active compounds read low 0.976 | locus YJR066W, strain TOR1, active compounds read low 0.959 | locus YJR075W, strain HOC1, active compounds read low 1.01 | locus YKL009W, strain mrt4, active compounds read low 0.984 | locus YKL068W, active compounds read low 1 | locus YKL085W, strain MDH1 (second series), active compounds read low 0.978 | locus YKL085W, strain MDH1, active compounds read low 0.978 | locus YKL160W, strain elf1, active compounds read low 1 | locus YKL190W, strain CNB1, active compounds read low 1 | locus YKR001C, strain vps1, active compounds read low 1.03 | locus YKR026C, strain gcn3, active compounds read low 1.03 | locus YKR091W, strain srl3, active compounds read low 1.01 | locus YLL001W, strain dnm1, active compounds read low 0.991 | locus YLL026W, active compounds read low 1.02 | locus YLL041C, strain sdh2, active compounds read low 1.02 | locus YLR027C, strain aat2, active compounds read low 1.02 | locus YLR039C, strain RIC1, active compounds read low 1.05 | locus YLR058C, strain SHM2, active compounds read low 1.03 | locus YLR102C, strain apc9, active compounds read low 1 | locus YLR113W, strain HOG1, active compounds read low 1.03 | locus YLR221C, strain rsa3, active compounds read low 1.04 | locus YLR258W, strain gsy2, active compounds read low 1.01 | locus YLR262C, strain YPT6 (second series), active compounds read low 1.03 | locus YLR268W, strain sec22, active compounds read low 0.981 | locus YLR320W, strain mms22, active compounds read low 1.04 | locus YLR330W, strain CHS5, active compounds read low 1 | locus YLR342W, strain FKS1 (second series), active compounds read low 0.993 | locus YLR342W, strain FKS1, active compounds read low 1.03 | locus YLR357W, strain rsc2, active compounds read low 1.04 | locus YLR370C, strain arc18, active compounds read low 1.02 | locus YLR371W, strain rom2, active compounds read low 1.02 | locus YLR384C, strain iki3, active compounds read low 1.02 | locus YLR418C, strain cdc73, active compounds read low 1.08 | locus YML016C, strain PPZ1, active compounds read low 1.01 | locus YML032C, strain rad52, active compounds read low 1.02 | locus YML120C, strain ndi1, active compounds read low 1.01 | locus YML124C, strain tub3, active compounds read low 1.01 | locus YMR058W, strain fet3, active compounds read low 1.04 | locus YMR078C, strain ctf18, active compounds read low 1.02 | locus YMR125W, strain sto1, active compounds read low 1.05 | locus YMR129W, active compounds read low 1.01 | locus YMR205C, strain PFK2, active compounds read low 1.04 | locus YMR223W, strain ubp8, active compounds read low 1.01 | locus YMR231W, strain pep5, active compounds read low 1.02 | locus YMR263W, strain SAP30, active compounds read low 1.02 | locus YMR307W, strain GAS1, active compounds read low 1.03 | locus YNL067W, strain RPL9B, active compounds read low 1.04 | locus YNL071W, strain lat1, active compounds read low 1.02 | locus YNL183C, strain NPR1, active compounds read low 0.969 | locus YNL209W, strain ssb2, active compounds read low 1.02 | locus YNL233W, strain BNI4, active compounds read low 1.07 | locus YNL248C, strain rpa49, active compounds read low 1.03 | locus YNL250W, strain rad50, active compounds read low 1.04 | locus YNL271C, strain bni1, active compounds read low 1.01 | locus YNL298W, strain CLA4, active compounds read low 1.01 | locus YNL307C, strain MCK1, active compounds read low 1.02 | locus YNL322C, strain KRE1 (second series), active compounds read low 1.02 | locus YNR049C, strain mso1, active compounds read low 1.06 | locus YNR052C, strain pop2, active compounds read low 1.03 | locus YOL012C, strain htz1 1.1 | locus YOL147C, strain pex11, active compounds read low 1.02 | locus YOR001W, strain rrp6, active compounds read low 1.03 | locus YOR061W, strain CKA2, active compounds read low 0.999 | locus YOR069W, strain VPS5, active compounds read low 1 | locus YOR070C, strain gyp1, active compounds read low 1.02 | locus YOR080W, strain dia2, active compounds read low 1.05 | locus YOR083W, strain WHI5, active compounds read low 1 | locus YOR106W, strain vam3, active compounds read low 1 | locus YOR136W, strain idh2, active compounds read low 1.02 | locus YOR144C, strain elg1, active compounds read low 1 | locus YOR184W, strain ser1, active compounds read low 0.981 | locus YOR231W, strain MKK1, active compounds read low 1.02 | locus YOR265W, strain rbl2, active compounds read low 1.03 | locus YOR270C, strain vph1, active compounds read low 1.07 | locus YOR290C, strain snf2, active compounds read low 1.01 | locus YOR316C, strain cot1, active compounds read low 1.02 | locus YPL051W, strain arl3, active compounds read low 1 | locus YPL078C, strain atp4, active compounds read low 1.01 | locus YPL106C, strain sse1, active compounds read low 1.04 | locus YPL240C, strain hsp82, active compounds read low 1.02 | locus YPL256C, strain CLN2, active compounds read low 1.03 | locus YPR119W, strain clb2, active compounds read low 1 | locus YPR141C, strain kar3, active compounds read low 0.987 | locus YPR163C, strain tif3, active compounds read low 1.02 | locus YPR167C, strain met16, active compounds read low 1.01 | strain wtn01, active compounds read low 1
